The structures appear in SMILES notation.

A short description of the assay: binders of probe aFSTL3 on microarray, primary screen, stem cell growth factor project, biochemical, small-molecule microarray, fluorescence 635/667 (AID 1064).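 Also: measures binding of the biotinylated anti-FSTL3 antibody to printed compounds.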 As to conditions: higher = more signal.
On to `CC#CC(=O)Oc1ccc(Br)cc1C=CC(=O)OCC`, for which the composite z-score worked out at 0.559.

With `CCCC(=O)N(CCc1c[nH]c2ccccc12)[C@@H]1CC(C(=O)NCCO)=C[C@H](Oc2c(I)cc(CO)cc2OC)[C@H]1O`, the composite z-score is -0.279.

`COCCOC(=O)N1C(=O)[C@@]2(c3ccccc31)[C@H](C(=O)N1CCCCCCC1)[C@H]1C(=O)O[C@H](c3ccccc3)[C@H](c3ccccc3)N1[C@@H]2c1ccc(OCCO)cc1` returned a composite z-score of 4.16.

Molecule `CCOC(=O)C[C@H]1[C@H](OC(=O)c2cc3ccccc3oc2=O)[C@@H](NC(=O)CC(C)C)c2cc(OCCCO)ccc2N1C(=O)c1ccccc1` had a composite z-score of -0.26.

For `O=C1OCC=C[C@H]2OC34C=CCN(CCN5CCOCC5)C(=O)[C@H]3N(CCO)C(=O)[C@@H]4[C@@H]12` (stereo not given in full), the composite z-score is -0.341.

On to `COCC(=C=CC[C@H](O)c1cccc(OCCO)c1)CCO`, for which the composite z-score was -0.44.

On to `C#CCN1[C@H](/C=C/C2CC2)[C@H](Cc2ccccc2)OC(=O)[C@@H]1Cc1ccccc1`, for which the composite z-score is -0.413.

With `O[C@@H](Cc1ccccc1)[C@@H](/C=C/C1CC1)NCc1cccc(Cl)c1`, the composite z-score was 1.53.

Turning to `C=C(/C(=C/C[C@H](OC(C)=O)c1ccc(OCCO)cc1)c1cc(C(=O)OC)ccc1OC)C(C)C`, the composite z-score is -0.183.

With `CCCC[C@@H]1C[C@H]1[C@@H](NC(=O)c1cccnc1)c1ccc(Cl)cc1`, the composite z-score amounted to 1.58.

For `CC(C)[C@@H](C(=O)O)n1cc(C2(O)CCCCC2)nn1`, the composite z-score is -0.401.

For `CC(C)CCC[C@@H](C)[C@H]1CC[C@@]2(C)C3=C(CC[C@]12C)[C@@]1(C)CC[C@H](OC(=O)c2ccc(C(F)(F)F)nc2)C(C)(C)C1CC3` (stereo not given in full), the composite z-score was -0.438.

With `O=C1O[C@@H](c2ccccc2)[C@@H](c2ccccc2)N2[C@@H](c3ccc(OCCO)cc3)[C@]3(C(=O)Nc4ccc(C#CC5=CCCCC5)cc43)[C@@H](C(=O)N3CCCCCCC3)[C@H]12`, the composite z-score is 3.69.

As for `CC(C)NC(=O)[C@@]1(Cc2ccccc2I)c2ccccc2C(=O)N(Cc2ccccc2Cl)[C@H]1c1ccc(CO)cc1`, the composite z-score amounted to 0.232.

The molecule `COc1ccc([Si](C)(C)[C@H]2[C@H](CCO)O[C@@]3(C(=O)N(Cc4ccccc4)c4ccc(N5CCCCC5=O)cc43)[C@@H]2C)cc1` gave a composite z-score of -0.347.

As to `COc1ccc([C@H]2C[C@H]3C(Br)=C[C@@]2(CO)C(=O)[C@]32CO2)cc1`, the composite z-score was -0.035.

The molecule `CO[C@H]1O[C@H](CO)[C@@H](OC(=O)Nc2ccc(Oc3ccccc3)cc2)[C@H](OC(=O)Nc2ccc3c(c2)OCO3)[C@@H]1OC(=O)Nc1ccc2c(c1)OCO2` returned a composite z-score of 0.154.

`O=C(NC1CC1)[C@@H]1c2ccccc2C(=O)N(C2Cc3ccccc3C2)[C@H]1c1ccc(CO)cc1`: the composite z-score is -0.549.

In turn, `CC(C)=CCCC(C)=CC(O)C1C=CC2C(=O)N(c3ccccc3)C(=O)C2N1Nc1ccc(C(C)C)cc1` (stereo not given) gave a composite z-score of -0.345.

Turning to `C=CC[C@]1(C(N)=O)N=C(c2ccc(OCCCO)cc2)O[C@H]1c1ccccc1`, the composite z-score was found to be 0.966.

`COc1cc2c(cc1O)C(c1cccs1)N(Cc1cccc(OC(F)(F)F)c1)CC2` (stereo not given) had a composite z-score of 0.0011.

On to `C=C(CCCC)C(=O)CC[C@@H](OC(C)=O)c1ccc(CO)o1`, for which the composite z-score was -0.327.

`O=C(CS)NCCCCCNC(=O)[C@H]1C[C@H]2C(=O)NCC(=O)N2[C@H]1c1ccc(O)cc1` had a composite z-score of 0.205.

The molecule `COC(=O)[C@H](Cc1ccccc1)N[C@H](/C=C/C1CC1)[C@@H](O)Cc1ccccc1` displayed a composite z-score of 0.128.

`C=C(CCCC)C(=O)CC[C@H](OC(=O)c1cccnc1)c1ccc(OCCO)cc1` yielded a composite z-score of 0.242.

With `O=C1O[C@@H](c2ccccc2)[C@@H](c2ccccc2)N2[C@@H](c3ccccc3OCCO)[C@]3(C(=O)Nc4ccc(C#CC5(O)CCCCCC5)cc43)[C@@H](C(=O)N3CCN(c4ncccn4)CC3)[C@H]12`, the composite z-score is -0.002.

Regarding `C=CCN1C(=O)[C@]2(O[C@H](CCO)[C@@H]([Si](C)(C)c3ccc(OC)cc3)[C@@H]2C)c2cc(N(C=O)c3ccccc3)ccc21`, the composite z-score is 0.0147.

As to `C=C(C(=O)CC[C@H](OC(C)=O)c1ccccc1OCCO)C(C)C`, the composite z-score was -0.214.

For `COC(=O)[C@@]1(Cc2ccc(OC)cc2)[C@H]2c3cc(C(=O)N4CCCC4)n(Cc4nc5ccccc5[nH]4)c3C[C@H]2CN1C(=O)c1ccccc1`, the composite z-score came to 1.13.

`CC(c1ccccc1)C(O)C1C=CC2C(=O)N(c3ccccc3)C(=O)C2N1Nc1ccccc1` (stereo not given): the composite z-score is -0.245.

With `CCCC[C@H]1C[C@@H]1[C@@H]1N(P(=O)(c2ccccc2)c2ccccc2)C[C@@](O)(c2ccccc2)CC12CC2`, the composite z-score is 0.666.

In the case of `COCC(=C=CC[C@H](O)c1ccccc1OCCO)CCO`, the composite z-score was -0.2.

For the molecule `O=C1C[C@@](C(=O)NCc2ccccc2)(c2ccc([N+](=O)[O-])cc2)[C@@H](c2ccc(CO)cc2)N1CC12CC3CC(CC(C3)C1)C2`, the composite z-score is -0.237.

Consider `COC(=O)c1c(CC[C@@H](CO)NC(=O)N[C@H](Cc2ccccc2)Cn2cc(-c3ccccn3)nn2)oc(C(C)=O)c1C(=O)OC`, for which the composite z-score was -0.241.

Molecule `COC(=O)[C@]1(CCC(=O)OC(C)(C)C)N=C(c2ccc(OCCCO)cc2)O[C@@H]1c1ccccc1` came in with a composite z-score of 1.11.

The values are drawn from PubChem BioAssay.
